Test results: PubChem BioAssay (NCI)
This is part of a sample that, as a whole, favours compounds with a hit. Of some 83,000 tested, about 20% had one in any assay.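 Cell lines were cultured in 96-well plates, exposed to a single compound concentration, and assessed for percent growth 48 hours later.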 Unmarked numbers belong to inactive results. Calls of active or inactive are those of the source. The calls were made as follows: active = growth percent below 10; inactive = the rest.

What was measured:
Experiment in all cases: NCI-60 one-dose screen, 48 h (100 = growth as untreated, 0 = no growth, -100 = all killed)
Conditions in all cases: 10 µM unless noted
SK-MEL-2 melanoma = tested on: SK-MEL-2 melanoma
EKVX NSCLC = tested on: EKVX NSCLC
SN12C renal = tested on: SN12C renal
UO-31 renal = tested on: UO-31 renal
TK-10 renal = tested on: TK-10 renal
ACHN renal = tested on: ACHN renal
CAKI-1 renal = tested on: CAKI-1 renal
A498 renal = tested on: A498 renal
CCRF-CEM leukemia = tested on: CCRF-CEM leukemia
MOLT-4 leukemia = tested on: MOLT-4 leukemia
SR leukemia = tested on: SR leukemia
RPMI-8226 leukemia = tested on: RPMI-8226 leukemia
OVCAR-8 ovarian = tested on: OVCAR-8 ovarian
OVCAR-5 ovarian = tested on: OVCAR-5 ovarian
OVCAR-4 ovarian = tested on: OVCAR-4 ovarian
SK-OV-3 ovarian = tested on: SK-OV-3 ovarian
IGROV1 ovarian = tested on: IGROV1 ovarian
OVCAR-3 ovarian = tested on: OVCAR-3 ovarian
HS 578T breast = tested on: HS 578T breast
NCI/ADR-RES ovarian = tested on: NCI/ADR-RES ovarian

SMILES	growth (SK-MEL-2 melanoma)	growth (EKVX NSCLC)	growth (SN12C renal)	growth (UO-31 renal)	growth (TK-10 renal)	growth (ACHN renal)	growth (CAKI-1 renal)	growth (A498 renal)	growth (CCRF-CEM leukemia)	growth (MOLT-4 leukemia)	growth (SR leukemia)	growth (RPMI-8226 leukemia)	growth (OVCAR-8 ovarian)	growth (OVCAR-5 ovarian)	growth (OVCAR-4 ovarian)	growth (SK-OV-3 ovarian)	growth (IGROV1 ovarian)	growth (OVCAR-3 ovarian)	growth (HS 578T breast)	growth (NCI/ADR-RES ovarian)
C=C1C(=O)O[C@H]2[C@H]1CC/C(CNC(=O)c1c[nH]c3ccc(F)cc13)=C\CC[C@@]1(C)O[C@@H]21	45.1%	60.3%	47.5%	-79.2% (active)	-51.7% (active)	-18% (active)	16.2%	15.4%	-21% (active)	-39.7% (active)	-28.2% (active)	-20.8% (active)	-33.3% (active)	19.6%	49%	81.7%	41.7%	-36.7% (active)	44%	56.3%
Oc1c(CN2CCCC2)cc(CSCc2ccccc2)c2cccnc12	11.3%	37%	17.6%	-18% (active)	22.4%	5.28% (active)	7.37% (active)	9.44% (active)	-14.9% (active)	-14.4% (active)	-7.76% (active)	7.56% (active)	7.91% (active)	41.8%	-2.42% (active)	-15.6% (active)	-3.98% (active)	5.77% (active)	64.5%	-46.4% (active)
CCN1C(=O)N(CC)C2C1NC(=S)N2/N=C/c1ccc(OC)cc1 (stereo not given)	65%	79.6%	62.6%	51.8%	79.8%	64%	32.9%	29.9%	52.8%	47.7%	24.1%	85.4%	70.4%	82.7%	81%	57%	44.9%	17.1%	47.5%	57.4%
